Experimental findings from ChEMBL document CHEMBL3988442, “University of Dundee, Small-Polar-MMV Screening Library” (2021) are described below.

Each structure is given as a SMILES string. About 13,000 (27%) of roughly 48,000 compounds showed an effect of 50% or more. Some of the results follow.

The test system of the assay is Wolbachia pipientis. In words: Anti-Wolbachia Cell-Based Screen. Type of assay: functional. The arrangement: scale not given: in the data most compounds retested in dose-response had high values. To be noted: 5 µM.
For the molecule `O=C(O)C(F)(F)F.O=C1[C@H]2CN(C3CCOCC3)C[C@H]2CN1Cc1cccc(F)c1`, the “Percent Effect” value is -0.9945%. Take `CCCc1n[nH]c(C2CN(C(=O)Cc3ccc(C)nc3)CCO2)n1` (stereo not drawn): the “Percent Effect” value is reported as -3.481%.

As for `NC(=O)C1CCN(C(C(=O)O)c2ccc(Cl)c(C(F)(F)F)c2)CC1` (stereo not drawn), the “Percent Effect” value was -1.554%. For `Cc1noc(C(C)N2CCN(c3ccc(C#N)cn3)CC2)n1` (stereo not drawn), the “Percent Effect” value was found to be 146.7%.

On to `Cc1ncsc1CCN(C)C(=O)c1ccc(CN2CCCCC2)cc1`, for which the “Percent Effect” value is -41.8%. Consider `CC(C)c1nccn1C(C)C(=O)NC1Cc2ccccc2C1` (stereo not drawn), for which the “Percent Effect” value is reported as 10.2%.

With `CC(C)c1ccc(CC2(C)Cc3cc(CC(=O)O)ccc3O2)cc1` (stereo not drawn), the “Percent Effect” value is 103.5%.

Take `CCCN1CCCC1c1nc(Cc2ccc(F)cc2)no1` (stereo not drawn): the “Percent Effect” value is reported as -11.63%. As for `CN1CCO[C@@H]2CN(S(=O)(=O)c3ccccc3)CC[C@@H]2C1.O=C(O)C(F)(F)F`, the “Percent Effect” value was -5.775%. For the molecule `Cn1cc(CNc2cnn(CCO)c2)c(-c2ccncc2)n1`, the “Percent Effect” value came to -19.35%.

With `CCc1c(C)nc2n(c1=O)CC(C(=O)NCc1cccs1)CS2` (stereo not drawn), the “Percent Effect” value is 101.3%.

As to `CNc1ncccc1CN1CCN(C)CC(C(N)=O)C1` (stereo not drawn), the “Percent Effect” value was determined as 105.8%. With `CC(C)c1noc(C(C)N2CCN(c3ccc(C#N)cn3)CC2)n1` (stereo not drawn), the “Percent Effect” value came to 186.4%. In the case of `Cc1cccc(C(=O)NCc2ccnc(N(C)C)c2)n1`, the “Percent Effect” value is reported as -3.78%. As for `CN(Cc1ccc2nsnc2c1)C(=O)CCc1cc2n(n1)CCCNC2`, the “Percent Effect” value is on record as -10.43%. In the case of `CC(C)Cn1c2c(ccc1=O)CC(N)CC2` (stereo not drawn) it was -23.17%. In the case of `Cc1noc2nc(C3CCN(Cc4ccccn4)CC3)cc(C(F)F)c12`, the “Percent Effect” value was found to be 126.2%.

As for `Cc1nc(-c2cnn(C)c2)nc2c1CN(C(=O)c1ccc[nH]1)CC2`, the “Percent Effect” value amounted to -2.829%.

For the molecule `Cc1c(O)oc(-c2ccc(Br)cc2)nc1=O`, the “Percent Effect” value was -7.091%.

For `CC(NC(=O)NCc1cccnc1N(C)C)c1ccc(F)cc1` (stereo not drawn), the “Percent Effect” value is reported as 97.94%.

With `COc1ccccc1C1CNCCN1C(=O)c1ccc(F)cc1` (stereo not drawn), the “Percent Effect” value is listed as 170.1%. `COc1cc(CN(C)C(=O)NCc2cccnc2OC)ccc1SC`: the “Percent Effect” value came to -20.02%. For the molecule `CN(C)c1cc(CC(NC(=O)C2CC2)c2ccccc2)nc(C2CC2)n1` (stereo not drawn), the “Percent Effect” value worked out at 92.65%. In the case of `CCS(=O)(=O)N1CCC2(CCN(Cc3cccc(OC)c3)CC2)CC1.O=C(O)C(F)(F)F`, the “Percent Effect” value is recorded as -27.27%. The value for `Cl.Cl.O[C@@H]1C[C@@](CNCc2ccc(F)cc2)(COc2cccnc2)C[C@@H]1O` was -10.51%; that for `COc1cc(Br)c(CNc2ccn(CCC(N)=O)n2)cc1OC` was -66.5%; that for `CCOc1ccccc1NC(=O)NCC(C)(O)CCSC` (stereo not drawn) was -5.529%. For `CC(C)NC(=O)NC[C@H]1OC[C@@H](NCc2ccncc2)[C@@H]1O`, the “Percent Effect” value worked out at 2.532%. `CC(=O)N1CCC(c2ccnc(Nc3cncnc3)n2)CC1`: the “Percent Effect” value stood at 88.64%. On to `CC(c1cccc(F)c1)N1CCN(Cc2nccn2C)CC1` (stereo not drawn), for which the “Percent Effect” value is reported as 119.5%. In the case of `CCC(NC(=O)NCc1ccoc1C)c1c(C)nn(C)c1C` (stereo not drawn), the “Percent Effect” value is reported as 3.251%. In the case of `CCN(C)S(=O)(=O)NCC1(c2ccccc2Br)CC1`, the “Percent Effect” value is given as 2.269%. On to `CN1CCOC(C(=O)Nc2nc(-c3ccc(Cl)cc3)n[nH]2)C1` (stereo not drawn), for which the “Percent Effect” value is listed as -7.364%.

As to `COc1c(NS(=O)(=O)c2ccc(C)c(C)c2)c(C)nn1C`, the “Percent Effect” value is reported as -13.12%.

`CC(C)c1nnc(CNCC2CCCN2c2cccnn2)o1` (stereo not drawn): the “Percent Effect” value was -19.57%. For the molecule `O=C(CCc1ccccc1)NCC1CCN(Cc2ccccc2)CC1`, the “Percent Effect” value is on record as 111.4%. Regarding `Cc1noc(C)c1CNc1cccc(C(=O)N2CCCC(O)C2)c1` (stereo not drawn), the “Percent Effect” value is listed as 6.213%.

Regarding `CN(Cc1cccc(F)c1)C1CCN(CCc2ccccn2)CC1`, the “Percent Effect” value is on record as 5.619%. The value for `CCC(C)n1cnc(S(=O)(=O)N(C)c2cccnc2N(C)C)c1` (stereo not drawn) was 2.284%; that for `Cc1ccc(-c2nn(-c3cccc(F)c3)cc2CN(C)CCO)o1` was -10.45%. With `CN(Cc1ccsc1)C(=O)c1cccc(NS(C)(=O)=O)c1`, the “Percent Effect” value is 8.391%.

As for `Cc1nc(C2CCCNC2)cc(N(C)CCc2ccccc2)n1` (stereo not drawn), the “Percent Effect” value is reported as 1.735%. As to `O=C(Cn1cccn1)N1CCc2[nH]nc(-c3ccc4c(c3)OCO4)c2C1`, the “Percent Effect” value turned out to be 1.932%. As to `O=C(c1ccnnc1)N1C[C@@H](OCc2cccnc2)[C@H]2OCCC[C@H]21`, the “Percent Effect” value amounted to 85.61%. As to `CCCN1CCC(NCc2cccc(CN3CCOC(C)C3)c2)CC1` (stereo not drawn), the “Percent Effect” value is listed as 27.7%. The value for `CCn1cc(CN2C[C@H]3CC[C@@H]2CN(C(=O)c2cnccn2)C3)cn1` was 6.074%; that for `O=C(O)C(F)(F)F.c1cc(CN2CCCn3cnc(COCC4CC4)c3C2)co1` was 3.975%; that for `Cc1nn(C)c(N2CCOCC2)c1CNCC1CCN(C2CC2)C1` (stereo not drawn) was -9.16%. As to `O=C(c1ccsc1)N1C[C@H](N2CCOCC2)[C@@H]2OCCC[C@@H]21`, the “Percent Effect” value turned out to be 0.7214%. `CNC(=O)c1cc2ccccc2n1C`: the “Percent Effect” value turned out to be 113.9%.

For `CNS(=O)(=O)CC(=O)N(Cc1c(F)cccc1Cl)C1CC1`, the “Percent Effect” value worked out at -9.118%. Turning to `CN(Cc1cc2ccccc2o1)S(C)(=O)=O`, the “Percent Effect” value amounted to -18.47%. The value for `Cc1nccc(CNS(=O)(=O)N2CCCC2c2ccc(C)o2)n1` (stereo not drawn) was -6.689%.
